BAZ2B block = blocks human BAZ2B | Q9UIF8 | AlphaScreen BAZ2B-H3K14Ac peptide displacement | Potency, µM (titrated, usually from 114 µM), usual class: inhibitors | actives 4.4% (n = 360,000) | AID 504333; further: nearly all actives have a fitted effect of over 60% in size
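Inhibition is scored as reduced AlphaScreen emission. The BAZ2B/b-H3(5-23)K14Ac complex (50 nM each) in PBS pH 7.4, 0.01% Tween-20 meets compound (up to 110 uM) for 30 min at RT before bead addition.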
JMJD2A Tudor = inhibitors of human JMJD2A Tudor domain. actives 4.4% (n = 390,000). Potency, µM (titrated, usually from 114 µM), actives largely listed as inhibitors. AlphaScreen JMJD2A-Tudor / H3K4me3 peptide binding. AID 504339; further: nearly all actives have a fitted effect of over 50% in size
HP1b binding inh = inhibitors of HP1-beta chromodomain binding to methylated histone tails; AID 540317; AlphaScreen HP1-beta / biotin-H3K9me3 peptide binding; Potency, µM (titrated, usually from 114 µM), actives largely listed as inhibitors; actives 0.56% (n = 390,000); further: nearly all actives have a fitted effect of over 70% in size
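HP1-beta protein (50 nM final) preincubated 30 min at room temperature with biotinylated H3(1-18)K9me3 peptide (50 nM) in PBS pH 7.4, 0.01% Tween-20, then compound added for 30 min. AlphaScreen streptavidin donor/nickel chelate acceptor beads (10 ug/mL final), 30 min dark, luminescence read.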
G9a inh = G9a (human) methyltransferase inhibition | Q96KQ7 | G9a H3K9 monomethylation, AlphaScreen, 2 h | Potency, µM (top dose mostly 102 µM), hits mostly inhibitors | actives 8.8% (n = 350,000) | AID 504332; further: nearly all actives have a fitted effect of over 75% in size
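Compounds were preincubated with 20 nM G9a for 15 min, after which biotinylated H3K9 peptide (500 nM) and SAM (20 uM) started a 2 h room-temperature reaction. Monomethylated product was quantified by antibody-based AlphaScreen chemiluminescence.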
Sfp PPTase inh = blocks B. subtilis Sfp PPTase activity; Q9F4F7; Biochemical Sfp PPTase activity, qHTS; Potency, µM, most hits filed as inhibitors; actives 3.5% (n = 310,000);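 further: the enzyme is Sfp with the accession as filed and its product quenches rhodamine fluorescence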
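With Hepes-Na pH 7.6 buffer containing 10 mM MgCl2, Sfp (15 nM) modified BHQ-2-YbbR (12.5 uM) using rhodamine-CoA (5 uM). Two reads 30 minutes apart at 525/598 nm yielded each well's rate.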
Numbers stand for hits; ! = a repeat was not active; [ ] = another dose, or the depositor's remark. The list is not random: actives were taken first. Their share in the collection is about 12%. The call rests on the fitted dose curve; in most records, active means well fitted curve in the direction sought with a large enough effect; inconclusive means small, poorly fitted or top-dose-only effect, or another doubt; inactive means no such curve, though single readings can be large; an effect the other way counts as inactive or inconclusive.

Results for Cc1cccc(C(=O)NNC(=O)c2cc3cc4ccccc4nc3s2)c1 ?
BAZ2B block: inactive; JMJD2A Tudor: inactive; HP1b binding inh: inactive; Sfp PPTase inh: inactive

What do the screens show for `O=C(CCS(=O)(=O)Cc1ccccc1)N1CCc2ccccc2C1`?
BAZ2B block: inactive; JMJD2A Tudor: inactive; HP1b binding inh: inactive; G9a inh: inactive; Sfp PPTase inh: inactive

How did COc1cccc(NC(=O)[C@H](CC(C)C)NC(=O)N2CCn3c2nc2ccccc23)c1 do in these assays?
BAZ2B block: inactive; JMJD2A Tudor: inactive; HP1b binding inh: inactive; G9a inh: inactive; Sfp PPTase inh: inactive

How did CC(C)c1ccc2occ(CC(=O)N(Cc3ccc(F)cc3)C3CCS(=O)(=O)C3)c2c1 (stereo unspecified) do in these assays?
BAZ2B block: inactive; JMJD2A Tudor: inactive; HP1b binding inh: inactive; G9a inh: inactive

How did Oc1c(C=Nc2ccc(Cl)cn2)sc2ccccc12 do in these assays?
BAZ2B block: inactive; JMJD2A Tudor: inactive; HP1b binding inh: inactive; G9a inh: inactive; Sfp PPTase inh: inactive

Results for Cc1cccc(C)c1NC(=O)CSc1nc2ncccc2o1 ?
BAZ2B block: inactive; JMJD2A Tudor: inactive; HP1b binding inh: inactive; G9a inh: inactive

Results for COc1cc(/C=C(\C#N)c2nc3ccc(C)cc3[nH]2)c([N+](=O)[O-])cc1OC ?
BAZ2B block: inactive; JMJD2A Tudor: inactive; HP1b binding inh: inactive; Sfp PPTase inh: inactive

Results for COc1ccc(OC)c(C2=NS(=O)(=O)N(C)C(C(=O)NCc3cccs3)=C2)c1 ?
BAZ2B block: inactive; JMJD2A Tudor: 22.4µM; HP1b binding inh: inactive; G9a inh: inactive; Sfp PPTase inh: inactive

Results for O=C(c1ccc(Br)o1)N1CCN(Cc2ccc3c(c2)OCO3)CC1 ?
BAZ2B block: inactive; JMJD2A Tudor: inactive; HP1b binding inh: inactive; G9a inh: inactive; Sfp PPTase inh: inactive

What do the screens show for `Cn1c(=O)n(C)c2cc(NC(=O)CCc3ccccc3)c(Br)cc21`?
BAZ2B block: 50.1µM; JMJD2A Tudor: inactive; HP1b binding inh: inactive; Sfp PPTase inh: inconclusive

What do the screens show for `CSc1ccc(CN2CCN(Cc3ccccc3)C(CCO)C2)cc1` (stereo unspecified)?
BAZ2B block: inactive; JMJD2A Tudor: inactive; HP1b binding inh: inactive; G9a inh: inactive; Sfp PPTase inh: inactive

How did CCCn1cnc2cc(NCc3cccs3)ccc21 do in these assays?
BAZ2B block: inconclusive; JMJD2A Tudor: inconclusive; HP1b binding inh: inactive; G9a inh: 18µM; Sfp PPTase inh: inactive

Results for CC1=CC(C)(C)Nc2ccc(OC(=O)c3cccnc3)cc21 ?
BAZ2B block: 40µM; JMJD2A Tudor: inconclusive; HP1b binding inh: inactive; G9a inh: 45µM; Sfp PPTase inh: inconclusive

Results for COc1ccc(NC(=O)CSc2ncc(-c3ccc(Cl)cc3)[nH]2)cc1OC ?
BAZ2B block: inconclusive; JMJD2A Tudor: inactive; HP1b binding inh: inactive; G9a inh: inactive

Results for c1cncc(-c2nn[nH]n2)c1 ?
BAZ2B block: inactive; JMJD2A Tudor: inactive; HP1b binding inh: inactive; G9a inh: inactive; Sfp PPTase inh: inactive

What do the screens show for `C=CC[C@@](C(C)=O)(C(=O)OC)C(NC(=O)OC)c1ccccc1` (stereo partly specified)?
Sfp PPTase inh: inactive

Results for COc1ccccc1NC(=S)NC(=O)/C=C/c1cccs1 ?
JMJD2A Tudor: inactive; HP1b binding inh: inactive; G9a inh: 44.7µM; Sfp PPTase inh: inactive

What do the screens show for `Nc1ccccc1C(=O)/C=C/c1ccc2c(c1)OCO2`?
BAZ2B block: 14.1µM; JMJD2A Tudor: 44.7µM; HP1b binding inh: inconclusive; G9a inh: 39.8µM; Sfp PPTase inh: inconclusive

How did O=C1CN(C(=O)CNCc2ccc(Cl)cc2)c2ccccc2N1 do in these assays?
BAZ2B block: 71µM; JMJD2A Tudor: 10µM; HP1b binding inh: inconclusive; G9a inh: 25µM; Sfp PPTase inh: inconclusive

How did CCOC(=O)c1c(-c2ccccc2)csc1NC(=O)c1cc(S(=O)(=O)N2CCOCC2)ccc1C do in these assays?
BAZ2B block: inactive; JMJD2A Tudor: inactive; HP1b binding inh: inconclusive; G9a inh: 32µM; Sfp PPTase inh: inconclusive

What do the screens show for `N#Cc1ccsc1NC(=O)c1ccccn1`?
BAZ2B block: 10µM; JMJD2A Tudor: 20µM; HP1b binding inh: inactive; G9a inh: inconclusive; Sfp PPTase inh: inconclusive

How did CCCCn1c(-c2cccnc2)n[nH]c1=S do in these assays?
BAZ2B block: inactive; JMJD2A Tudor: 8.9µM; HP1b binding inh: inactive; G9a inh: 25µM; Sfp PPTase inh: inconclusive

What do the screens show for `COc1cc(NS(=O)(=O)c2ccc(-c3cc(C)no3)cc2)cc(OC)c1`?
BAZ2B block: inactive; JMJD2A Tudor: inactive; HP1b binding inh: inactive; G9a inh: inactive

How did CC(C)Nc1nc(NC(C)C)nc(N(C)C(N)=O)n1 do in these assays?
BAZ2B block: inconclusive; JMJD2A Tudor: inactive; HP1b binding inh: inactive; G9a inh: inconclusive; Sfp PPTase inh: inactive

How did Cc1csc2nc(COc3ccc(NC(=O)C(C)C)cc3)cc(=O)n12 do in these assays?
BAZ2B block: inactive; JMJD2A Tudor: inactive; HP1b binding inh: inactive; G9a inh: inactive

What do the screens show for `CNCCCCc1cnc(C)c2[nH]c3ccccc3c12`?
Sfp PPTase inh: inactive

Results for CC1CCN(C(=O)CSc2nnc(CN3CCOCC3)n2-c2ccccc2)CC1 ?
BAZ2B block: inactive; JMJD2A Tudor: inactive; HP1b binding inh: inactive; G9a inh: inactive[12.7 µM]; Sfp PPTase inh: 70.8µM

What do the screens show for `Cc1c(Cc2ccc3c(c2)OCO3)sc(NC(=O)c2ccccc2)c1C(N)=O`?
BAZ2B block: inactive; JMJD2A Tudor: inactive; HP1b binding inh: inactive; G9a inh: 32µM; Sfp PPTase inh: inconclusive

What do the screens show for `Cc1ccccc1N(Cc1cc(=O)[nH]c2ccccc12)C(=O)C(C)C`?
BAZ2B block: inactive; JMJD2A Tudor: inactive; HP1b binding inh: inactive; G9a inh: 79µM; Sfp PPTase inh: inactive

How did COc1ccc(Nc2nc(CN3CCOCC3)nc3sc4c(c23)CCC(C)C4)cc1OC (stereo unspecified) do in these assays?
BAZ2B block: inactive; G9a inh: inactive; Sfp PPTase inh: inactive

What do the screens show for `COc1ccc(N2CCN(C(=O)c3cn(C)c(=O)c4c3c3ccccc3n4C)CC2)cc1`?
BAZ2B block: 44.7µM; JMJD2A Tudor: inconclusive; HP1b binding inh: inactive; G9a inh: 31.6µM; Sfp PPTase inh: inactive

Results for CC(C)c1ccc(C2(C)NC(=O)N(C(C)C(=O)Nc3ccc(N4CCOCC4)cc3)C2=O)cc1 (stereo unspecified) ?
BAZ2B block: inactive; JMJD2A Tudor: inactive; HP1b binding inh: inactive; G9a inh: 56µM

How did O=C(NC(=S)N1CCCC1)c1cccc([N+](=O)[O-])c1 do in these assays?
BAZ2B block: inactive; JMJD2A Tudor: inactive; HP1b binding inh: inactive; G9a inh: 79µM; Sfp PPTase inh: inactive

High-throughput results from PubChem BioAssay.
